In PubChem BioAssay (NCI):
The panel holds about 83,000 compounds, 20% with a hit somewhere; the sample as a whole holds those more often.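 Note: values are percent growth. 100 is the growth of untreated cells, values between 100 and 0 indicate rising inhibition; between -100 and 0 indicates cell death.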 Unmarked numbers belong to inactive results. Activity calls are given as the source filed them. The calls were made as follows: active = growth percent below 10; inactive = the rest.

Test system: NCI-H460 lung
Assay: NCI-60 one-dose screen, 48 h (100 = growth as untreated, 0 = no growth, -100 = all killed)
Conditions: 10 µM unless noted

Question: For Cc1ccc(Cl)cc1NC(=O)c1cc2ccccc2cc1O, which growth is on record?
Answer: Its growth is -22.5% (active).

Question: With CC1SC(c2ccc(OCc3ccccc3)cc2)N(NC(=O)C(O)(c2ccccc2)c2ccccc2)C1=O (stereo not drawn) as the compound, how does the growth read?
Answer: The growth was 38.5%.

Question: With O=c1cc(C2NNC(=S)N2)c2ccc3ccccc3c2o1 (stereo not drawn) as the compound, how does the growth read?
Answer: Its growth is 98.6%.

Question: For Cc1ccc(Nc2nc(N)nc(CSCC(=O)NN)n2)cc1, which growth is on record?
Answer: Its growth is 107%.

Question: How did the growth turn out when O=[N+]([O-])c1ccc(OCCO)cc1 was run?
Answer: Its growth is 108%.

Question: For O=C(CSc1nnc(-c2ccc(NC(=O)c3cccnc3)cc2)o1)N[C@@H](Cc1ccc(O)cc1)C(=O)O, which growth is on record?
Answer: Its growth is 111%.

Question: How did the growth turn out when O=C(/C=C/c1ccco1)c1ccc(Nc2nc(Nc3ccc(F)cc3)nc(Nc3ccc(Cl)cc3)n2)cc1 was run?
Answer: Its growth is 61.7%.

Question: CCOC(=O)c1c(-c2ccc(Cl)cc2)c(C#N)c(=O)n(-c2ccccc2CC)c1N was tested. Which growth did it give?
Answer: The growth was 82.3%.

Question: How did the growth turn out when COC(=O)[C@]12CC[C@@H](C)[C@H](C)[C@@H]1C1=CC[C@@H]3[C@@]4(C)C(C=O)=C[C@@](C)(COC(C)=O)C4=CC[C@@]3(C)[C@]1(C)CC2 was run?
Answer: The growth was -29.1% (active).

Question: For C[C@]12CC[C@@H]3c4cc(OC(F)F)c(O)cc4CC[C@H]3[C@@H]1CC[C@@H]2OS(N)(=O)=O, which growth is on record?
Answer: The growth was 13.9%.

Question: Which growth does the source give for NCCCNc1nc2ccccc2c2c(=O)c3cccc(Cl)c3sc12 here?
Answer: Its growth is -75% (active).

Question: O=C(N=c1oc2ccccc2cc1-c1cc2ccccc2[nH]1)c1ccc(Cl)cc1 was tested. Which growth did it give?
Answer: Its growth is 77.2%.

Question: Which growth does the source give for CSc1n(Cc2ccc3ccccc3c2)c(C)c[n+]1Cc1ccc2ccccc2c1 here?
Answer: Its growth is -0.332% (active).

Question: Which growth does the source give for COC(=O)CCC1=C(C)C2=NC1=CC1=NC(=CC3=NC(=Cc4[nH]c(/c(=C(/C)O)c4C)=C2)C(C(C)=O)=C3C)C(C)=C1CCC(=O)OC here?
Answer: The growth was 103%.

Question: COc1ccc(Nc2nnc(SCc3ccccc3F)s2)cc1 was tested. Which growth did it give?
Answer: Its growth is 111%.

Question: For O=C(N/N=C/C=C/c1ccc([N+](=O)[O-])o1)c1cc2ccccc2cc1O, which growth is on record?
Answer: Its growth is -14.3% (active).

Question: OC(COc1ccccc1Cl)COc1ccccc1Cl was tested. Which growth did it give?
Answer: Its growth is 107%.

Question: c1ccc(-c2nc([P+](c3ccccc3)(c3ccccc3)c3ccccc3)c(N3CCOCC3)o2)cc1 was tested. Which growth did it give?
Answer: Its growth is 10.1%.

Question: O=C1CCc2c(sc3[nH]c(=S)n(-c4ccc(OC(F)(F)F)cc4)c(=O)c23)C1 was tested. Which growth did it give?
Answer: Its growth is 2.8% (active).

Question: For O=C(Nc1ccc(Cl)cc1)Nc1ccc(Cl)c(C(F)(F)F)c1, which growth is on record?
Answer: The growth was 0.218% (active).

Question: For COc1ccc(C2CC(c3cccc(OC)c3)=NN2C(=O)c2cc(OC)c(OC)c(OC)c2)cc1 (stereo not drawn), which growth is on record?
Answer: The growth was 11.4%.

Question: How did the growth turn out when CCOC(=O)C/C(C)=N\NC(=O)c1ccncc1 was run?
Answer: The growth was 103%.

Question: COc1ccc2oc3c(C)c4c(c(C)c3c2c1)C(=O)N(Cc1ccccc1)C4=O was tested. Which growth did it give?
Answer: Its growth is 69.4%.

Question: With CC(C)=C[C@@H]1c2c(c3ccccc3n(C)c2=O)O[C@H]2c3c(c4ccccc4n(C)c3=O)OC(C)(C)[C@@H]12 as the compound, how does the growth read?
Answer: The growth was 75.3%.

Question: Cc1ccc(NCCN(C)C)c2c(=O)c3ccccc3sc12 was tested. Which growth did it give?
Answer: Its growth is -14.5% (active).

Question: For C=C1C(=O)O[C@H]2[C@H]1CC/C(COC(=O)C(=O)c1c[nH]c3ccccc13)=C\CC[C@@]1(C)O[C@@H]21, which growth is on record?
Answer: The growth was 6.72% (active).

Question: How did the growth turn out when Oc1ccc(CN2CCC(N3CCOCC3)CC2)c2cccnc12 was run?
Answer: Its growth is 10.8%.

Question: How did the growth turn out when O=C1CCC2=C3C4CCCCC4C(=O)C4CCCC(OC2C1)C34 (stereo not drawn) was run?
Answer: The growth was -18.6% (active).

Question: Cc1cc(=O)[nH]c(N=Nc2c(O)[nH]c3ccccc23)n1 was tested. Which growth did it give?
Answer: The growth was 105%.

Question: COc1cc(/C=C/C(=O)N2CCN(C(=O)c3cc(OC)c(OC)c(OC)c3)CC2)ccc1OCCCN1C(=O)c2cccc3cccc(c23)C1=O was tested. Which growth did it give?
Answer: The growth was 82.6%.

Question: Which growth does the source give for Cc1ccc(S(=O)(=O)N/N=C\c2cc(Cl)ccc2O)cc1 here?
Answer: Its growth is 93.7%.

Question: For COc1cc(OC)cc(C2CC(=O)Nc3c2c(C)nn3-c2nc3ccccc3[nH]2)c1 (stereo not drawn), which growth is on record?
Answer: Its growth is 5.89% (active).

Question: For Cc1ccc(S(=O)(=O)n2cc(CNc3ccc(N4CCOCC4=O)cc3)c3ccccc32)cc1, which growth is on record?
Answer: Its growth is 99.8%.

Question: How did the growth turn out when CC1O[C@@H](OC2[C@H](OC(=O)/C=C/c3ccc(O)c(O)c3)C(COC3O[C@H](C)C(O)C(O)[C@@H]3O)O[C@@H](OCCc3ccc(O)c(O)c3)[C@H]2O)[C@@H](O)C(O)[C@H]1O (stereo partly drawn) was run?
Answer: The growth was 109%.

Question: CS(=O)c1cccc(-c2ccc3nc(N)n(-c4ccc(C(F)(F)F)cc4)c(=O)c3c2)c1 (stereo not drawn) was tested. Which growth did it give?
Answer: The growth was 102%.

Question: For CCOc1ccccc1-n1c(CN2CCN(C(=O)COc3ccc(CNCCCCCCN4C5CCCC4CC(OC(=O)Nc4cc(C)ccc4OC)C5)cc3)CC2)nc2ccccc2c1=O (stereo not drawn), which growth is on record?
Answer: Its growth is -90.9% (active).

Question: For O=C(O)CN1C(=O)CCC1=O, which growth is on record?
Answer: Its growth is 115%.

Question: For Cc1cccc(NC(=O)CSc2nc3ccccc3[nH]2)c1, which growth is on record?
Answer: The growth was 105%.
